Drawing on the supplement of paper PMC11172423, this text covers growth for 23 compounds.

Experiment [1] has as its system Falciformispora senegalensis CBS197.79. Description: growth relative to untreated control; higher = less inhibition, active = 20 or less. The essentials: (§1)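 Growth was expressed as metabolic activity relative to the untreated growth control, with both corrected using a blank of medium plus dye. Hyphal fragments of M. mycetomatis MM55 or F. senegalensis CBS197.79 were suspended to 68–72% transmission at 660 nm in colourless RPMI 1640 containing L-glutamine and MOPS. In 96-well plates they were exposed to compound at 100 or 25 µM for 7 days at 37 °C, and viability was read with MTS (2 h, 490 nm) or resazurin (600 nm).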

Experiment [2] relates to Madurella mycetomatis MM55. The experiment is described as above. The procedure, abridged: as §1

Values without a mark were called inactive.

On to `CCN1CCN(Cc2ccc(Nc3ncc(F)c(-c4cc(F)c5nc(C)n(C(C)C)c5c4)n3)nc2)CC1`, for which the growth was 101% in experiment [1] (25 µM), 105% in experiment [1] (100 µM), 80.5% in experiment [2] (25 µM) and 85.2% in experiment [2] (100 µM).

`Fc1ccc([C@@H]2CCNC[C@H]2COc2ccc3c(c2)OCO3)cc1`: the growth in experiment [1] (25 µM) is 101%; in experiment [1] (100 µM), 15.3% (active); in experiment [2] (25 µM), 5.94% (active); in experiment [2] (100 µM), 3.06% (active).

With `CCN(CC)C(=O)/C(C#N)=C/c1cc(O)c(O)c([N+](=O)[O-])c1`, the growth is 99% in experiment [1] (25 µM), 99.4% in experiment [1] (100 µM), 107% in experiment [2] (25 µM) and 91.8% in experiment [2] (100 µM).

Regarding `NC(=O)N1CCC(CC(=O)N2CCC([C@H]3c4ncc(Br)cc4CCc4cc(Cl)cc(Br)c43)CC2)CC1`, the growth was 105% in experiment [1] (25 µM), 101% in experiment [1] (100 µM), 3.17% (active) in experiment [2] (25 µM) and 11.2% (active) in experiment [2] (100 µM).

In the case of `CC(C)(C)NC(=O)[C@@H]1CN(Cc2cccnc2)CCN1C[C@@H](O)C[C@@H](Cc1ccccc1)C(=O)N[C@H]1c2ccccc2C[C@H]1O`, the growth in experiment [1] (25 µM) is 105%; in experiment [1] (100 µM), 103%; in experiment [2] (25 µM), 113%; in experiment [2] (100 µM), 90.8%.

As for `CCn1cnc2c(N3CCCC(c4ccncc4)C3)ncnc21` (configuration not stated), the growth was 99.7% in experiment [1] (25 µM), 94.6% in experiment [1] (100 µM), 84.4% in experiment [2] (25 µM) and 62.5% in experiment [2] (100 µM).

Take `OC[C@H]1NC[C@H](O)[C@@H](O)[C@H]1O`: the growth in experiment [1] (25 µM) is 94.7%; in experiment [1] (100 µM), 100%; in experiment [2] (25 µM), 101%; in experiment [2] (100 µM), 91.1%.

As to `O=C(NCCN1CCCC1)c1ccc(Nc2nccc(-c3ccc(Cl)cc3)n2)cc1`, the growth in experiment [1] (25 µM) is 83.6%; in experiment [1] (100 µM), 7.34% (active); in experiment [2] (25 µM), 50.5%; in experiment [2] (100 µM), 5.82% (active).

Consider `COc1ccc(C(=O)N2CCC3(CC2)C(=O)N(CC(=O)NCC2CCCCC2)CN3c2ccccc2)c(OC)c1`, for which the growth in experiment [1] (25 µM) is 91.9%; in experiment [1] (100 µM) it was 85.8%; in experiment [2] (25 µM) it was 67.1%; in experiment [2] (100 µM), 50.8%.

For the compound `CCOC(=O)C1=C(CC)NC2=C(C(=O)CC(C)(C)C2)C1c1ccc(Br)cc1` (configuration not stated), the growth was 82.3% in experiment [1] (25 µM), 87% in experiment [1] (100 µM), 106% in experiment [2] (25 µM) and 73.2% in experiment [2] (100 µM).

For the compound `OCCN1CCN(CCCN2c3ccccc3Sc3ccc(C(F)(F)F)cc32)CC1`, the growth in experiment [1] (25 µM) was 1.11% (active); in experiment [1] (100 µM), 8.28% (active); in experiment [2] (25 µM) it was 3.76% (active); in experiment [2] (100 µM), 3.71% (active).

For the compound `Cc1c2c(n3c(nc4ccccc43)c1C#N)N(CCN(C)C)CC2`, the growth was 64.5% in experiment [1] (25 µM), 88.2% in experiment [1] (100 µM), 101% in experiment [2] (25 µM) and 43.7% in experiment [2] (100 µM).

Turning to `CNC(=O)c1cc(Oc2ccc(NC(=O)Nc3ccc(Cl)c(C(F)(F)F)c3)cc2)ccn1`, the growth is 103% in experiment [1] (25 µM), 94.4% in experiment [1] (100 µM), 45.7% in experiment [2] (25 µM) and 35.1% in experiment [2] (100 µM).

For `NC(=O)c1cccc(CN2Cc3ccccc3OC3(CCN(Cc4c[nH]c5cnccc45)CC3)C2)c1`, the growth in experiment [1] (25 µM) was 85%; in experiment [1] (100 µM) it was 96.6%; in experiment [2] (25 µM), 54.2%; in experiment [2] (100 µM) it was 71.2%.

Take `CC[C@H](Nc1ncnc2[nH]cnc12)c1nc2cccc(F)c2c(=O)n1-c1ccccc1`: the growth in experiment [1] (25 µM) was 98%; in experiment [1] (100 µM) it was 98.4%; in experiment [2] (25 µM), 103%; in experiment [2] (100 µM), 83.5%.

For the compound `CCOC(=O)N1CCC(=C2c3ccc(Cl)cc3CCc3cccnc32)CC1`, the growth in experiment [1] (25 µM) is 106%; in experiment [1] (100 µM) it was 104%; in experiment [2] (25 µM), 54.3%; in experiment [2] (100 µM), 6.05% (active).

In the case of `Cc1nc2ccccn2c1C1(O)C(=O)Nc2c(Cl)cc(Cl)cc21` (configuration not stated), the growth in experiment [1] (25 µM) is 101%; in experiment [1] (100 µM), 118%; in experiment [2] (25 µM) it was 99.3%; in experiment [2] (100 µM), 111%.

In the case of `C=CC(C)(C)C1=C(O)C(=O)c2ccccc2C1=O`, the growth is 103% in experiment [1] (25 µM), 101% in experiment [1] (100 µM), 98.8% in experiment [2] (25 µM) and 164% in experiment [2] (100 µM).

As for `OC1(CN2CCC(Oc3cccc(C(F)(F)F)c3)CC2)CCNC1` (configuration not stated), the growth in experiment [1] (25 µM) was 98.5%; in experiment [1] (100 µM), 19.1% (active); in experiment [2] (25 µM) it was 5.37% (active); in experiment [2] (100 µM), 12.9% (active).

With `NS(=O)(=O)OC[C@@H]1C[C@@H](n2ccc3c(N[C@H]4CCc5ccccc54)ncnc32)C[C@@H]1O`, the growth in experiment [1] (25 µM) is 112%; in experiment [1] (100 µM) it was 101%; in experiment [2] (25 µM) it was 85%; in experiment [2] (100 µM), 99.5%.

`Cc1onc(-c2ccccc2)c1-c1ccc(S(N)(=O)=O)cc1`: the growth is 97% in experiment [1] (25 µM), 105% in experiment [1] (100 µM), 117% in experiment [2] (25 µM) and 91.1% in experiment [2] (100 µM).

For the compound `C[C@@H]1CS/C(=N\NC(=O)C(=O)[C@@H](NC(=O)C2CCCCCC2)C2CCOCC2)N1C`, the growth in experiment [1] (25 µM) was 95.5%; in experiment [1] (100 µM), 98.8%; in experiment [2] (25 µM) it was 88.8%; in experiment [2] (100 µM), 93.2%.

For `NS(=O)(=O)c1cc2c(cc1Cl)NC=NS2(=O)=O`, the growth is 103% in experiment [1] (25 µM), 103% in experiment [1] (100 µM), 108% in experiment [2] (25 µM) and 96.2% in experiment [2] (100 µM).
